Laboratory results taken from PubChem BioAssay AID504766 (The Scripps Research Institute Molecular Screening Center, 2011).
Out of some 340,000 compounds screened, about 3,400 (1%) were called active.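 The calls were made as follows: active = inhibition above the mean over all tested compounds plus 3 SD (cut at about 4.2% in these data); inactive = the rest.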 Only a selection was taken, and actives are over-represented in it overall.

target: Nuclear receptor subfamily 0 group B member 1 (Homo sapiens) (UniProt P51843); assay: relief of DAX1 transcriptional repression – cell-based, HEK293, Gal4-DAX1, luciferase luminescence, primary screen (AID 504766); conditions: HEK293 Gal4-DAX1 luciferase reporter, at 6.75 µM, stronger effect = higher value;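 also: 0% = DAX1-transfected cells with DMSO and 100% = empty-vector control cells with DMSO; inhibition shows as a rise in luminescence from relieved DAX1 repression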
Sequence (P51843 207-470 limits assumed): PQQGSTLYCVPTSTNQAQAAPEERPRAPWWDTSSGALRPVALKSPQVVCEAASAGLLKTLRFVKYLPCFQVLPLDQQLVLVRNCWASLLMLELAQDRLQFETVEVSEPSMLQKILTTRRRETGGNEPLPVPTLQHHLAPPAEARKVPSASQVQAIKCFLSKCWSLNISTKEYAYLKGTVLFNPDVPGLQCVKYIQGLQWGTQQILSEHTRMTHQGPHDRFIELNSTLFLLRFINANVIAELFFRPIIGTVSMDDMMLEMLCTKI

Row | SMILES | inhibition
1 | O=C(CNC(=O)N1CC(=O)Nc2ccccc21)Nc1ccc(Br)cc1F | 0.45% (inactive)
2 | CCCCCCN1C[C@@H](O)[C@H](n2cc(COC(=O)c3ccccc3)nn2)C[C@@H]1c1ccc(Cl)cc1 | 0.09% (inactive)
3 | CC(=O)c1sc(N/N=C/c2ccc(C(C)C)cc2)nc1C | 0.37% (inactive)
4 | O=[N+]([O-])c1ccc2oc(-c3cccc(O)c3)nc2c1 | 0.69% (inactive)
5 | O=C1CC(c2ccccc2)CC(O)=C1C=NCCN1CCOCC1 (stereo unspecified) | -0.18% (inactive)
6 | O=C(NCCCn1ccnc1)c1ccccc1F | 1.27% (inactive)
7 | CC(C)(C)NC(=O)c1cc(NC(=O)c2ccco2)cc(NC(=O)c2ccco2)c1 | -1.82% (inactive)
8 | Cc1ccccc1Nc1nc(N)nc(CSc2ccccc2)n1 | 3.71% (inactive)
9 | COc1ccccc1N1CCN(/N=C/c2ccc(O)cc2O)CC1 | 5.15% (active)
10 | CN(C)C(CNC(=O)c1cccc(S(=O)(=O)N2CCc3ccccc3C2)c1)c1ccccc1 (stereo unspecified) | -0.17% (inactive)
11 | CCOC(=O)N1CCN(Cc2nc(Cc3cccc(C(F)(F)F)c3)no2)CC1 | 4.88% (active)
12 | OCC1OC(n2cnc3c(N4CCCC4)ncnc32)C(O)C1O (stereo unspecified) | -0.3% (inactive)
13 | CC1(C)CC(=O)C(CC(=O)N2CCC(Cc3ccccc3)CC2)C(=O)C1 | 3.82% (inactive)
14 | OCCC1CN(Cc2ccccc2-c2ccco2)CCN1Cc1ccsc1 (stereo unspecified) | -0.73% (inactive)
15 | COc1ccc(Cn2c(=S)[nH]c3cc(C(=O)N4CCCCC4)ccc3c2=O)cc1 | -0.61% (inactive)
16 | Clc1ccccc1-c1cc(COc2ccc3ccccc3c2)no1 | 4.61% (active)
17 | CC(C)Sc1ncnc2c1cnn2-c1ccccc1 | 6.85% (active)
18 | COc1ccc(C(=O)NC2=NCCS2)c(OC)c1 | 0.9% (inactive)
19 | Cc1nnc(SCC(=O)NC(=O)NC2CCCC2)n1N | -0.17% (inactive)
20 | CCN(CC)C(=O)C1=C(C)N(Cc2ccccc2)C(=O)C(CC(=O)NC(c2ccccc2)c2ccccc2)C1 (stereo unspecified) | -0.09% (inactive)
21 | Oc1ccc(-c2cccc(-c3ccc(O)cc3)c2)cc1 | 2.72% (inactive)
22 | CCCCCCC(=O)Nc1nc(C)c(-c2csc(Nc3cccc(OC)c3)n2)s1 | 1.39% (inactive)
23 | O=S(=O)(NC1CCCC1)c1ccc(-n2cnnn2)cc1 | 0.06% (inactive)
24 | NC(=O)C1(Nc2ccccc2Cl)CCCC1 | 4.62% (active)
25 | CN(Cc1ccccc1)C(=O)c1cccc(C(=O)N(C)Cc2ccccc2)c1 | 0.91% (inactive)
26 | COc1ccc(NC(=O)NCc2ccc3c(c2)OCO3)c(OC)c1 | 0.03% (inactive)
